# Inconclusive results are not listed. Where a call stands in place of a potency, no number is given. Calls of active or inactive are those of the source. Calls follow the shape of the dose curve; as a rule, active = well fitted cell-killing curve with a large enough effect; inconclusive = small, poorly fitted or top-dose-only effect, or effect the other way; inactive = no such curve, though single readings can be large or run the other way.
# Assay: Quantitative High-Throughput drug screen in 47 multiple myeloma cell lines against the NCATS MIPE library collection: OCIMY1_PLB cell viability assay (AID 1918979); also: nearly all actives have a fitted effect of over 35% in size
# Details: OCI-MY1 myeloma viability, CellTiter-Glo ATP, 48 h; series mostly up to 45.8 µM
# Text: PI: Beverly A. Mock Ph.D.
# Laboratory of Cancer Biology and Genetics,
# Center for Cancer Research, National Cancer Institute,
# National Institute of Health, Bethesda, Maryland
# Drug resistance and disease progression are common in multiple myeloma (MM) patients, underscoring the need for new therapeutic combinations. […] We hypothesized that effective combinations would reduce MYC expression and enhance p16 activity. […] These preclinical data identify potentially useful drug combinations for evaluation in drug-resistant MM and reveal potential mechanisms of combined drug sensitivity.
# Described herein is the primary MIPE qHTS used to cherrypick compounds. Validated compounds were then further tested for potential synergistic activiy.
# [1] Peat TJ, Gaikwad SM, Dubois W, Gyabaah-Kessie N, Zhang S, Gorjifard S, Phyo Z, Andres M, Hughitt VK, Simpson RM, Miller MA, Girvin AT, Taylor A, Williams D, D'Antonio N, Zhang Y, Rajagopalan A, Flietner E, Wilson K, Zhang X, Shinn P, Klumpp-Thomas C, McKnight C, Itkin Z, Chen L, Kazandijian D, Zhang J, Michalowski AM, Simmons JK, Keats J, Thomas CJ, Mock BA. Drug combinations identified by high-throughput screening promote cell cycle transition and upregulate Smad pathways in myeloma. Cancer Lett. 2023 Aug 1;568:216284. doi: 10.1016/j.canlet.2023.216284. Epub 2023 Jun 24. PMID: 37356470; PMCID: PMC10408729.
# SEQUENCE No. (e.g., 1, 2, 3, etc.); […] (e.g., Cells, Incubation, Reagent, etc.); VALUE and DESCRIPTION.
# 1; Cells; 5 uL; white, solid bottom 1536-well Greiner assay plate.
# 2; Compounds; 23 nL; Kalypsis pin tool (Wako USA) equipped with a 1536-well pin head to transfer to the assay plates.
# 3; Incubation; 48 hours; 37C incubation.
# 4; Reagent;5uL; CellTiter Glo (Promega).
# 5; Detector; 425V; Luminescence; Viewlux PerkinElmer.
# NOTES (numbers refer to Sequence numbers above)
# 1. The cell-based screening methods employed in this study were like those previously published. Briefly, the corresponding myeloma cell lines were screened in 1,536-well plates with 500 cells, 5-uL per well for inhibition of cell viability (assessed by measuring ATP levels with CellTiterGlo).
# 2. NCATS MIPE 4.0 library of approved and investigational drugs were added using the Kalypsis pin tool. Wells treated with DMSO only for 100% viability and media only for 0% viability were used as controls.
# 3. The assay plates were covered and incubated for 48 hours in a 37C, 5% CO2 incubator with controlled humidity.
# 4. After 48 hours, CellTilter-GloTM luminescent substrate mix (Promega) reagent was added to the assay plate and plates we incubated for 5 min at room temperature.
# 5. Signal was measured as median relative luminescence units on a ViewLux (PerkinElmer) multiplate reader.
# [1] Heske CM, Davis MI, Baumgart JT, Wilson K, Gormally MV, Chen L, Zhang X, Ceribelli M, Duveau DY, Guha R, Ferrer M, Arnaldez FI, Ji J, Tran HL, Zhang Y, Mendoza A, Helman LJ, Thomas CJ. Matrix Screen Identifies Synergistic Combination of PARP Inhibitors and Nicotinamide Phosphoribosyltransferase (NAMPT) Inhibitors in Ewing Sarcoma. Clin Cancer Res. 2017 Dec 1;23(23):7301-7311. doi: 10.1158/1078-0432.CCR-17-1121. Epub 2017 Sep 12. PMID: 28899971; PMCID: PMC6636827.
# Potency is read from the fitted curve at half-maximal effect.
row,Compound,Potency
1,CCC(=O)N[C@H]1CC[C@H](C(=O)N(C)c2ccc(-c3nc4ccccc4o3)cc2)C1,inactive
2,CN(C)c1ccc(C2Nc3ccc4ccccc4c3C3=C2C(=O)CC(C)(C)C3)cc1Br (stereo not given),inactive
3,O=C1[C@H](Cc2ccc(O)cc2)N2C(=O)CCN(C(=O)NCc3ccccc3)[C@H]2CN1Cc1cccc2ccccc12,16.6 µM (active)
4,CCn1c(-c2nonc2N)nc2c(C#CC(C)(C)O)ncc(OC[C@H]3CCCNC3)c21,4.18 µM (active)
5,Clc1ccc(Nc2nnc(Cc3ccncc3)c3ccccc23)cc1,inactive
6,CCOc1ccc(Cc2cc([C@@H]3O[C@H](CO)[C@@H](O)[C@H](O)[C@@H]3O)ccc2Cl)cc1,inactive
7,Cc1ccc(N(CC2=NCCN2)c2cccc(O)c2)cc1,inactive
8,CCOc1cc(C=C2C(=O)N(c3ccccc3)N=C2C)cc(Cl)c1OCC(=O)OC,inactive
9,CC1(C)Cc2c(-c3ccccc3)c(-c3ccc(Cl)cc3)c(CC(=O)O)n2C1,23.5 µM (active)
10,N#Cc1ccc(C(c2ccc(C#N)cc2)n2cncn2)cc1,3.72 µM (active)
11,CCCS(=O)(=O)Nc1ccc(F)c(C(=O)c2c[nH]c3ncc(Cl)cc23)c1F,inactive
12,Cc1oncc1C(=O)Nc1ccc(C(F)(F)F)cc1,inactive
13,CNC(=O)c1ccc(N2C(=S)N(c3ccc(C#N)c(C(F)(F)F)c3)C(=O)C2(C)C)cc1F,inactive
14,O=C1CCc2cc(OCCCCc3nnnn3C3CCCCC3)ccc2N1,inactive
15,CO[C@@H]1[C@H](N(C)C(=O)c2ccccc2)C[C@H]2O[C@]1(C)n1c3ccccc3c3c4c(c5c6ccccc6n2c5c31)C(=O)NC4,5.26 µM (active)
16,CC(C[N+](C)(C)C)OC(N)=O (stereo not given),inactive
17,COc1cccc2cc(-c3nc(C4CCC(C(=O)O)CC4)n4ncnc(N)c34)[nH]c12 (stereo not given),1.05 µM (active)
18,CN(C)C(=O)c1ccc(S(=O)(=O)c2ccc(NC(=O)[C@@](C)(O)C(F)(F)F)c(Cl)c2)cc1,inactive
19,COc1ccc(C2=N[C@H](c3ccc(Cl)cc3)[C@H](c3ccc(Cl)cc3)N2C(=O)N2CCNC(=O)C2)c(OC(C)C)c1,inactive
20,Cc1ccccc1C(OCCN(C)C)c1ccccc1 (stereo not given),inactive

row,Compound,Potency
1,NC(=O)c1ccc(-c2nc(-c3ccc4c(c3)OCO4)c(-c3ccccn3)[nH]2)cc1,inactive
2,O=C(O)COCCN1CCN(C(c2ccccc2)c2ccc(Cl)cc2)CC1 (stereo not given),inactive
3,CC(C)NCC(O)COc1ccc(COCCOC(C)C)cc1 (stereo not given),inactive
4,COc1ccc(-c2oc3cc(OC)ccc3c2C(=O)c2ccc(C#N)cc2)cc1,inactive
5,COc1cc2nccc(Oc3ccc(NC(=O)NC4CC4)c(Cl)c3)c2cc1C(N)=O,20.9 µM (active)
6,CCOc1ccn(-c2ccc(F)cc2)c(=O)c1C(=O)Nc1ccc(Oc2ccnc(N)c2Cl)c(F)c1,inactive
7,CNC[C@H](O)c1cccc(O)c1,inactive
8,CC(=O)Oc1ccccc1C(=O)O,inactive
9,Cc1ccnc(NS(=O)(=O)c2ccc(NC(=O)Nc3ccc(S(=O)(=O)Nc4nccc(C)n4)cc3)cc2)n1,inactive
10,CCN(c1ccccc1)c1cc(NC)[n+](C)c(C)n1,inactive
11,Cc1ccc(-n2nc(C(C)(C)C)cc2NC(=O)Nc2ccc(OCCN3CCOCC3)c3ccccc23)cc1,inactive
12,N[C@@H]1CONC1=O,inactive
13,CCN(CC)CCCC(C)Nc1ccnc2cc(Cl)ccc12 (stereo not given),inactive
14,COCCNCCCn1c(C(=O)CF)c(-c2ccc(C)cc2)c2c(N)ncnc21,inactive
15,CN1CCN(CCCN2c3ccccc3Sc3ccc(C(F)(F)F)cc32)CC1,inactive
16,Cn1cnc([N+](=O)[O-])c1Sc1ncnc2nc[nH]c12,inactive
17,COc1ccccc1-c1cccc(-c2c(O)c3cc(C#N)c(Cl)cc3[nH]c2=O)c1,inactive
18,O=C(C1CC1)N1CC[C@@H](Cn2c(-c3ccc(-c4ccc5occc5c4)cc3)nc3cnccc32)C1,inactive
19,O=S(=O)(N=Cc1c(O)ccc2ccccc12)c1cccs1,inactive
20,N=c1nc(N2CCCCC2)cc(N)n1O,inactive

# From PubChem BioAssay (NCATS)
